Test results: the supplement of paper PMC12067093, “Discovery and optimisation of a covalent ligand for TRIM25 and its application to targeted protein ubiquitination” (Chemical Science, 2025)
The full data set covers some 21,000 targets. This sample favours those with the largest changes.

Compound: Cc1cc(ccc1-c1ccccc1)C(=O)N1CCCN(CC1)C(=O)CCl [compound 10]
Assay: probe-labelled cysteine peptide fold change vs DMSO (competition) (log2 fold change); higher = less target engagement (more negative = stronger competition)
Conditions: THP-1, incubation time: 4 h
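Also: competitive profiling in live THP-1 cells: cysteine peptides tagged with an iodoacetamide desthiobiotin (IA-DTB) probe, intensity after compound treatment relative to DMSO-treated cells.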

Target	probe-labelled cysteine peptide fold change (10 µM)	probe-labelled cysteine peptide fold change (50 µM)
LRPPRC_P42704_571_YCQEPR (UniProt P42704)	0.261	0.6
LMAN1_P49257_230_NDYEFCAK (UniProt P49257)	0.239	0.703
LSS_P48449_471_CPHVTEHIPR (UniProt P48449)	-0.184	-0.209
MPC2_O95563_54_WGLVCAGLADMARPAEK (UniProt O95563)	-0.141	-1.31
LPP_Q93052_524_SLDGIPFTVDAGGLIHCIEDFHKK (UniProt Q93052)	-0.0384	-0.452
MRPS18A_Q9NVS2_186_DNVCYSR (UniProt Q9NVS2)	-0.0735	-0.099
MYCBP2_O75592_3241_DTICELCGESHPYPVTYHMR (UniProt O75592)	-0.0846	-0.18
MAK16_Q9BXY0_17_QFCSFK (UniProt Q9BXY0)	-0.115	-0.166
MCMBP_Q9BTE3_325_LQHINPLLPACLNK (UniProt Q9BTE3)	-0.451	-1.87
MTHFD1_P11586_236_GEWIKPGAIVIDCGINYVPDDKKPNGR (UniProt P11586)	-0.116	-1.23
LUC7L3_O95232_58_SDLGPCEK (UniProt O95232)	-0.112	-0.363
MAP2K2_P36507_384_SEVEEVDFAGWLCK (UniProt P36507)	0.0856	0.0969
MLST8_Q9BVC4_34_FWQAHSGICTR (UniProt Q9BVC4)	-0.182	0.0338
MKS1_Q9NXB0_226_KYEHVLCTLK (UniProt Q9NXB0)	-0.112	0.305
